Laboratory results published in PubChem BioAssay (NCI).
About 83,000 compounds went through this panel and 20% of them were active in at least one assay; those are over-represented in the sample as a whole.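 Activity criterion: percent growth below 10, measured after cells in 96-well plates were exposed to a single compound concentration for 48 hours.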 Values without a mark were called inactive. Activity calls are given as the source filed them.

Tests used:
Experiment in all cases: NCI-60 one-dose screen, 48 h (100 = growth as untreated, 0 = no growth, -100 = all killed)
Details in all cases: 10 µM unless noted
NCI-H23 lung = test system: NCI-H23 lung
NCI-H226 lung = test system: NCI-H226 lung
NCI-H322M lung = test system: NCI-H322M lung
HOP-62 NSCLC = test system: HOP-62 NSCLC
NCI-H460 lung = test system: NCI-H460 lung
HOP-92 NSCLC = test system: HOP-92 NSCLC
NCI-H522 lung = test system: NCI-H522 lung
A549/ATCC NSCLC = test system: A549/ATCC NSCLC
786-0 renal = test system: 786-0 renal
COLO 205 colon = test system: COLO 205 colon
DU-145 prostate = test system: DU-145 prostate
K-562 leukemia = test system: K-562 leukemia
MALME-3M melanoma = test system: MALME-3M melanoma
MDA-MB-231 breast = test system: MDA-MB-231 breast
RXF 393 renal = test system: RXF 393 renal
SF-268 CNS = test system: SF-268 CNS
SF-295 CNS = test system: SF-295 CNS
SF-539 CNS = test system: SF-539 CNS
UACC-257 melanoma = test system: UACC-257 melanoma
M14 melanoma = test system: M14 melanoma

Compound	growth (NCI-H23 lung)	growth (NCI-H226 lung)	growth (NCI-H322M lung)	growth (HOP-62 NSCLC)	growth (NCI-H460 lung)	growth (HOP-92 NSCLC)	growth (NCI-H522 lung)	growth (A549/ATCC NSCLC)	growth (786-0 renal)	growth (COLO 205 colon)	growth (DU-145 prostate)	growth (K-562 leukemia)	growth (MALME-3M melanoma)	growth (MDA-MB-231 breast)	growth (RXF 393 renal)	growth (SF-268 CNS)	growth (SF-295 CNS)	growth (SF-539 CNS)	growth (UACC-257 melanoma)	growth (M14 melanoma)
O=C(/C=C/C12c3ccccc3C(c3ccccc31)C1C(=O)NC(=O)C12)c1ccco1 (stereo not given)	28.7%	81.6%	30.2%	17.7%	11%	24%	17%	55.4%	41.1%	45.8%	-0.301% (active)	12.9%	49.3%	40.3%	1.72% (active)	28.7%	41.9%	30.8%	44.9%	46.6%
CCOC(=O)CNC1=C(Cl)C(=O)N(Cc2ccc(Cl)cc2)C1=O	102%	99.7%	97%	98%	104%	93.4%	89.1%	106%	99%	118%	113%	106%	93.9%	104%	120%	98.5%	108%	90.6%	106%	105%
O=S(=O)(Nc1cc(Sc2nc3ccccc3s2)c(O)c2ccccc12)c1ccc2ccccc2c1	76.3%	94.1%	94.9%	102%	99.7%	109%	83%	99.9%	111%	101%	101%	-35.7% (active)	102%	71.1%	104%	95.4%	87.7%	106%	99.8%	109%
CC(C)=CC(=O)N[C@H]1CC[C@]2(C)C3CC[C@]4(C)C(C(C)N(C)C)=CCC4C3CCC2[C@H]1O (stereo not given in full)	65%	99.6%	57.5%	66.6%	18.6%	41%	89.4%	75.5%	48.2%	-14.9% (active)	71.9%	19.5%	-27.3% (active)	44.2%	26.8%	9.05% (active)	59.2%	-32.2% (active)	-26.8% (active)	-56.3% (active)
Cc1ccc(O)c(NC(=O)c2cccc(Nc3ccnc(C(F)(F)F)c3)c2)c1	44.1%	44.8%	86.5%	85.6%	55.4%	77.6%	43.1%	60.3%	50%	128%	80.9%	40.9%	70.1%	58.9%	91.2%	76.6%	40.3%	72.6%	58.7%	68.4%
CCCCCCCCn1ccc2cc(NC(=O)CN3CCN(c4cc(C)nc(Cl)n4)CC3)ccc21	81.7%	82.2%	89.5%	119%	91.8%	81.1%	76.2%	87.4%	94.6%	106%	93.8%	63.1%	95.3%	94.8%	69.2%	90.3%	83.7%	92.8%	92.8%	89.4%
Cc1ncc(C(=O)Nc2ccc(CN3CCN(C)CC3)c(C(F)(F)F)c2)cc1C#Cc1cnc(N)c2ccc(C#N)cc12	29.5%	0.011% (active)	27.9%	-7.92% (active)	11.2%	-20.2% (active)	27.2%	22.9%	-70.1% (active)	5.29% (active)	8.97% (active)	-35.3% (active)	-55.6% (active)	-76.5% (active)	-64% (active)	16.7%	54.1%	-0.429% (active)	-9.1% (active)	-41.5% (active)
COc1ccc2c(O)c(/C=C3\N=Nc4ncccc43)oc2c1C[C@@H]1CCNC[C@H]1F	-33.1% (active)	-4.38% (active)	3.89% (active)	-30.5% (active)	-51.2% (active)	98.7%	-28.5% (active)	-24.1% (active)	-78.3% (active)	-71.9% (active)	-19.7% (active)	-26.4% (active)	-31.2% (active)	-40% (active)	-68.1% (active)	-31.1% (active)	0.571% (active)	-48.2% (active)	13.7%	-70.3% (active)
CC(=O)c1c(Nc2cccc(F)c2)[nH]c2c(Cl)cc(Cl)c(Cl)c2c1=O	3.83% (active)	-4.3% (active)	9.02% (active)	-10.1% (active)	3.6% (active)	-14.2% (active)	-8.41% (active)	4.98% (active)	12.2%	-63.4% (active)	25.2%	7.81% (active)	-18.6% (active)	-3.57% (active)	4.14% (active)	19.2%	-28.4% (active)	4.02% (active)	-14.2% (active)	6.55% (active)
C1CCC(N2CN3c4nonc4N4CN(C5CCCCC5)CN5c6nonc6N(C2)C3C45)CC1 (stereo not given)	98.4%	96.4%	95.6%	97.2%	99.4%	82.1%	92.1%	92.4%	108%	107%	104%	82.1%	91.5%	106%	103%	96.5%	91.6%	101%	99.2%	96%
COc1ccc(C=Nc2c(C(=O)Nc3cccc(Cl)c3C)sc3nc(C)c(C(=O)/C=C/c4ccc(OC)cc4)cc23)cc1	31.2%	53.8%	43.1%	46.5%	8.92% (active)	79.2%	0.467% (active)	30.8%	21.5%	11.2%	14.7%	17.1%	44.4%	2.5% (active)	-44.4% (active)	29.9%	18.5%	-30.6% (active)	55.6%	-3.16% (active)
C/C(=C(\c1ccc(OCCN2CCCCCC2)cc1)c1ccc(OC(=O)c2ccccc2)cc1)c1ccc(Cl)cc1	46.7%	87.5%	71.7%	71.7%	3.62% (active)	56.2%	51%	39.1%	21.8%	4.38% (active)	66.1%	-4.61% (active)	17.3%	51.1%	19%	43.1%	44.4%	58.5%	-7.06% (active)	0.53% (active)
Cc1cc(Cl)nc(N2CCN(CCNc3ccnc4cc(Cl)ccc34)CC2)n1	27.2%	59.8%	75.2%	68.2%	48.3%	27.9%	51.8%	58.2%	49.1%	-50.1% (active)	66.6%	10.5%	41.8%	49.5%	61.5%	72.2%	36.4%	31.7%	13.5%	30.9%
CCN(CC)CCOc1ccc2ccc(=O)oc2c1	106%	106%	88.2%	100%	110%	-15.1% (active)	89.6%	99.7%	101%	102%	121%	2.68% (active)	105%	99.5%	103%	109%	94.3%	101%	93%	94.8%
